From PubChem
This is a sample that favours compounds with a hit; in the whole collection about 0.79% have one here.
LANA-H2B inh: blocks KSHV LANA binding to histone H2A/H2B | Q9QR71 | 0.6% of 320,000 active | inhibition, % (no concentration beside the values) | cell-free LANA-H2A/H2B peptide, fluorescence polarization; in the data active means inhibition mostly above about 10%, no sharp cut-off; inactive means mostly below about 6.7%
HDAC3 inhib: human HDAC3 inhibition; O15379; recombinant HDAC3, fluorogenic peptide/trypsin coupled, fluorescence; inhibition, % at 8.3 µM; 0.15% of 320,000 active; AID 2718; in the data active means inhibition above about 26%, passing the limit was not always enough
Target sequence (O15379 whole entry, looked up): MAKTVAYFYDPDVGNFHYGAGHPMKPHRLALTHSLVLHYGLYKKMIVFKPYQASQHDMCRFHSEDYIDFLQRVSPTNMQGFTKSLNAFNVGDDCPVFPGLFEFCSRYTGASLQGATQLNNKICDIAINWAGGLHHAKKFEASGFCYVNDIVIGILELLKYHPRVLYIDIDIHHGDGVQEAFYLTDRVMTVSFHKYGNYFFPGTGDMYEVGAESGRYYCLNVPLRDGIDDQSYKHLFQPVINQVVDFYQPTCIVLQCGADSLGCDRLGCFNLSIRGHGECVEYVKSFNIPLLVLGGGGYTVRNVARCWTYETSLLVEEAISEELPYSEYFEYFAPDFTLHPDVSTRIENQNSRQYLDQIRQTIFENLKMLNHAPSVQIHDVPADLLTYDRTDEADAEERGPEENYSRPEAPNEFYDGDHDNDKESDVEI
DAGLB inhibitor: diacylglycerol lipase beta (human) inhibition. HEK293T DAGLB membrane lysate, EnzChek fluorogenic substrate. inhibition, % at 5.17 µM. 0.059% of 340,000 active; in the data active means inhibition above about 34%
hiPSC survival: increases survival of single human iPS cells | 0.044% of 360,000 active | survival enhancement, % at 20 µM | hiPSC single-cell survival, ATPlite luminescence; 100% = ROCK inhibitor wells, 0% = DMSO; in the data active means survival enhancement above about 18%;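 further: cells exposed to compounds for 16 hours before the ATP read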
Hits are given with their value.

N/C(=N\OC(=O)c1cccc2ccccc12)c1ccccn1 was read as LANA-H2B inh 41, HDAC3 inhib inactive, DAGLB inhibitor inactive and hiPSC survival inactive.
`O=C(Nc1ccc(F)c(Cl)c1)c1cc(C2CCCCN2C(=O)CCc2ccccc2)on1` (stereo unspecified) gave hiPSC survival inactive.
Screening CC(CN1CCOCC1)OC(=O)COc1ccc(F)cc1 (stereo unspecified) returned LANA-H2B inh inactive, HDAC3 inhib inactive, DAGLB inhibitor inactive and hiPSC survival inactive.
`CCCC(C)c1nnc(NC(=O)CCS(=O)(=O)Cc2ccccc2)s1` (stereo unspecified) gave LANA-H2B inh inactive, HDAC3 inhib inactive, DAGLB inhibitor inactive and hiPSC survival inactive.
For CC(=O)n1nc(-c2ccccc2)nc1NCc1ccc(F)cc1 the results were LANA-H2B inh inactive, HDAC3 inhib 32, DAGLB inhibitor inactive and hiPSC survival inactive.
`O=C1C2C3C=CC(C3)C2C(=O)N1Nc1ccc([N+](=O)[O-])cc1[N+](=O)[O-]` (stereo unspecified) gave LANA-H2B inh 16, HDAC3 inhib inactive, DAGLB inhibitor inactive and hiPSC survival inactive.
`Cc1ccc(Cl)c2c1NC(=O)C2=O` gave LANA-H2B inh inactive, HDAC3 inhib inactive, DAGLB inhibitor inactive and hiPSC survival inactive.
Screening O=c1c2ccccc2sn1-c1ccc(S(=O)(=O)N2CCCCC2)cc1 returned LANA-H2B inh inactive, HDAC3 inhib inactive, DAGLB inhibitor inactive and hiPSC survival inactive.
C=CC[C@H](CC(=O)N(CCO)Cc1ccccc1)C(=O)N[C@H](COC(=O)[C@H](CC=C)CC(=O)OC(C)(C)C)Cc1c[nH]c2ccccc12 was read as DAGLB inhibitor inactive and hiPSC survival inactive.
For COc1ccccc1C(C)NC(=O)C1CCN(S(=O)(=O)c2cccs2)CC1 (stereo unspecified) the results were LANA-H2B inh active, HDAC3 inhib inactive, DAGLB inhibitor inactive and hiPSC survival inactive.
For O=C(NCCCNC(=O)c1cnccn1)c1cccc(F)c1 the results were LANA-H2B inh inactive, HDAC3 inhib inactive, DAGLB inhibitor inactive and hiPSC survival inactive.
Nc1ccc2c(c1)C1(CCC2)NC(=O)NC1=O (stereo unspecified) was read as DAGLB inhibitor inactive and hiPSC survival inactive.
Screening c1ccc(SCCc2ccncc2)cc1 returned LANA-H2B inh inactive, HDAC3 inhib inactive, DAGLB inhibitor inactive and hiPSC survival inactive.
For O=C(Cc1cccs1)N1CCN(S(=O)(=O)c2cc(Cl)ccc2Cl)CC1 the results were LANA-H2B inh inactive, HDAC3 inhib inactive, DAGLB inhibitor inactive and hiPSC survival inactive.
N#Cc1ccc(CN2CCN(C(=O)CC(NC(=O)c3ccccc3)c3ccccc3)CC2)cc1 (stereo unspecified) was read as LANA-H2B inh inactive, HDAC3 inhib inactive, DAGLB inhibitor inactive and hiPSC survival inactive.
For O=c1c2cn(Cc3ccccc3)c3ccccc3c-2nn1Cc1ccc(F)cc1Cl the results were DAGLB inhibitor inactive and hiPSC survival inactive.
Cc1ccc(-n2sc3ccccc3c2=O)cc1S(=O)(=O)N1CCCCC1 was read as LANA-H2B inh inactive, HDAC3 inhib 39, DAGLB inhibitor inactive and hiPSC survival inactive.
Screening CCCc1cc(=O)oc2cc(OCc3ccc(C(=O)O)cc3)ccc12 returned LANA-H2B inh inactive, HDAC3 inhib inactive, DAGLB inhibitor inactive and hiPSC survival inactive.
`COC(=O)C(/C=N/OCc1ccc([N+](=O)[O-])cc1)NC(=O)c1cccc(Cl)c1` (stereo unspecified) gave LANA-H2B inh inactive, HDAC3 inhib 44, DAGLB inhibitor inactive and hiPSC survival inactive.
Screening Cc1sc(N)nc1-c1ccc2c(c1)OCCO2 returned LANA-H2B inh inactive, HDAC3 inhib inactive, DAGLB inhibitor inactive and hiPSC survival inactive.
`O=C1c2ccccc2C(c2nnnn2-c2ccc3c(c2)OCCO3)N1Cc1ccco1` (stereo unspecified) gave hiPSC survival inactive.
Cc1ccc2c(c1)nnn2C1CCN(S(=O)(=O)c2ccc(C(=O)O)cc2)CC1 was read as LANA-H2B inh 126, HDAC3 inhib inactive, DAGLB inhibitor inactive and hiPSC survival inactive.
O=C(COC(=O)CNC(=O)c1ccccc1)NC(=O)NC1CCCCC1 was read as LANA-H2B inh inactive, HDAC3 inhib inactive, DAGLB inhibitor inactive and hiPSC survival inactive.
`Cn1nc(-c2ccccc2)c(C(O)c2ccccc2C(F)(F)F)c1Cl` (stereo unspecified) gave LANA-H2B inh inactive, HDAC3 inhib inactive, DAGLB inhibitor inactive and hiPSC survival 21.6.
Screening NNc1ncnc2c1cnn2-c1ccccc1 returned LANA-H2B inh 26, HDAC3 inhib inactive, DAGLB inhibitor inactive and hiPSC survival inactive.
For S=C(NCCc1ccccc1)N/N=C/c1cccs1 the results were LANA-H2B inh inactive, HDAC3 inhib inactive and hiPSC survival inactive.
C=CCNc1nc(Nc2ccccc2F)nc(OCC)n1 was read as LANA-H2B inh 16, HDAC3 inhib inactive, DAGLB inhibitor inactive and hiPSC survival inactive.
For O=C(CS(=O)c1ccc(F)cc1)Nc1ccccc1Cl (stereo unspecified) the results were LANA-H2B inh 13, HDAC3 inhib inactive, DAGLB inhibitor inactive and hiPSC survival inactive.
`COc1ccc(CNC(=O)CCNS(=O)(=O)c2cc(Br)cnc2N)cc1` gave LANA-H2B inh inactive, HDAC3 inhib inactive, DAGLB inhibitor inactive and hiPSC survival inactive.
`Cn1c(=O)c(Nc2ccc(O)cc2)c2c3c(cccc31)C(=O)c1ccccc1-2` gave LANA-H2B inh inactive, HDAC3 inhib inactive, DAGLB inhibitor 44 and hiPSC survival inactive.
`CCCCc1cc(=O)oc2cc(OCC(=O)NCCN3CCOCC3)ccc12` gave LANA-H2B inh 15, HDAC3 inhib inactive, DAGLB inhibitor inactive and hiPSC survival inactive.
O=C1C=C(c2ccc3ccccc3c2)C[C@@H](c2ccc(F)cc2)C1 was read as LANA-H2B inh 21, HDAC3 inhib inactive, DAGLB inhibitor inactive and hiPSC survival inactive.
`O=C(Nc1ccc(C(=O)NC2CCCCC2)cc1)c1cccnc1` gave LANA-H2B inh 14, HDAC3 inhib inactive, DAGLB inhibitor inactive and hiPSC survival inactive.
For O=C(CN1CCN(S(=O)(=O)N2CCCCC2)CC1)Nc1ccc(Cl)c(Cl)c1 the results were LANA-H2B inh 45, HDAC3 inhib inactive, DAGLB inhibitor inactive and hiPSC survival inactive.
For CNC[C@H]1Oc2ccc(NC(=O)Cc3cn(C)c4ccccc34)cc2CC(=O)N([C@@H](C)CO)C[C@H]1C the results were LANA-H2B inh 16, HDAC3 inhib inactive, DAGLB inhibitor inactive and hiPSC survival inactive.
OC(c1ccc(Cl)cc1)c1ncc(-c2cccc(C(F)(F)F)c2)[nH]1 (stereo unspecified) was read as hiPSC survival 25.
CC(=O)[C@@H]1[C@@H]2C(=O)N(C3CCCCC3)C(=O)[C@@H]2C2c3ccccc3C=CN21 (stereo partly specified) was read as LANA-H2B inh inactive and HDAC3 inhib inactive.
COc1ccc(-c2cc(=O)oc3cc(OCC(=O)NCCN4CCOCC4)ccc23)cc1 was read as LANA-H2B inh 16, HDAC3 inhib inactive, DAGLB inhibitor inactive and hiPSC survival inactive.
